# Sampled rows, rich in hits. Any-hit rate of the full collection: about 1.4%.
# HNF4A DNA FP: change in binding of human HNF4A to DNA, primary screen, biochemical, fluorescence polarization, FITC-DNA | Hepatocyte nuclear factor 4-alpha (Homo sapiens), P41235 | 1 h | activity change, % at 10 µM | 0.3% of 360,000 active | AID 1224865, 2016; in the data active = activity change above about 30%, passing the limit was not always enough
# IDE cell activ: human IDE activators in live cells, primary screen, fluorescence polarization, HEK cells, FAbeta-B substrate. FAbeta-B cleavage; 0% vehicle, 100% cell-free pure enzyme wells. activation, % at 5.96 µM. 0.073% of 340,000 active. AID 493087, 2011;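 active = activation above the mean of all tested compounds plus 3 SD, set per screening campaign, cut at about 17% in these data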
# Target sequence (P14735 whole entry, looked up): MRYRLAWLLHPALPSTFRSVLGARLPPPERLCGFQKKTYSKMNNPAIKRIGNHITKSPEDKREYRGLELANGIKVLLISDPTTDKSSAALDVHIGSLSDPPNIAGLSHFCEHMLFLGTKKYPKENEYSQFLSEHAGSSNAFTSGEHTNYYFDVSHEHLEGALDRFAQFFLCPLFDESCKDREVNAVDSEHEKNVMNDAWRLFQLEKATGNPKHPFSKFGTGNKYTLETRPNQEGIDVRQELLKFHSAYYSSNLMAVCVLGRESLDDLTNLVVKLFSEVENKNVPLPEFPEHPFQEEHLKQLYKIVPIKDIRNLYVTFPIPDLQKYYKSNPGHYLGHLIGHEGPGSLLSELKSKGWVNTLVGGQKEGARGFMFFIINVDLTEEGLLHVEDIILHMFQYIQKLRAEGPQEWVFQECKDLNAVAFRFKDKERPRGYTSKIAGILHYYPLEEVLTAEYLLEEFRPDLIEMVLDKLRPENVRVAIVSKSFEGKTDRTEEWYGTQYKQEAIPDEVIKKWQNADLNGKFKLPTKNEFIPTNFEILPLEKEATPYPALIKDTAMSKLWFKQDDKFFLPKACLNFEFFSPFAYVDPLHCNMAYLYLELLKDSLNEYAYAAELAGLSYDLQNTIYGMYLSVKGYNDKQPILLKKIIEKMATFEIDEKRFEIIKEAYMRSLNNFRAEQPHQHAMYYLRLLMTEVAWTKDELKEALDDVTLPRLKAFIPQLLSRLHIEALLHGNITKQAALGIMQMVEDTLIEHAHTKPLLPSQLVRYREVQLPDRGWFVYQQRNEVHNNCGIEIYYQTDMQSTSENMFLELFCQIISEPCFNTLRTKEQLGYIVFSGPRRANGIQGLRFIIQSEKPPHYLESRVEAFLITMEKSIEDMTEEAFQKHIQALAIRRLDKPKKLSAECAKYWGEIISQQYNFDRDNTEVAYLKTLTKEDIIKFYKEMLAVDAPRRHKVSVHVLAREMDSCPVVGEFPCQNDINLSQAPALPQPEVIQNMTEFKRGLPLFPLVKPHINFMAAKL
# TPT1 inhibitor: Candida albicans TPT1 enzyme inhibitors, primary screen, biochemical, fluorescence polarization; 0.81% of 300,000 active; inhibition, % at 5 µM; recombinant caTPT1, FP RNA substrate dephosphorylation;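 active = inhibition above the mean of all tested compounds plus 3 SD, set per screening campaign, cut at about 24% in these data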;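 note: plate controls were DMSO alone for no effect and ferristatin control at 100 nM for full effect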
# IDE inh: human IDE inhibitors in live cells, primary screen, fluorescence polarization, HEK cells, FAbetaB substrate. Insulin-degrading enzyme (Homo sapiens), P14735. FAbetaB cleavage. inhibition, % at 5.59 µM. 0.41% of 320,000 active. AID 434962, 2010;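 active = percent inhibition above the average of all tested compounds plus 3 SD, set per screening campaign, cut at about 16% in these data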;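 note: IDE supplied by intact live HEK cells; FP after avidin binding of uncleaved biotin substrate so inhibition keeps polarization high; 0% = DMSO wells and 100% = 60 µM reference IDE inhibitor Ii1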
# CRFR2-BP ag: agonists of CRF-BP/CRF-R2 complex, primary screen, cell-based, HEK293, calcium dye fluorescence, uHTS. CRF-binding protein / CRF receptor 2 complex (human). calcium dye fluorescence (FLIPR); percent of saturating CRF peptide response. activation, % at 13.2 µM. 0.46% of 350,000 active;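 active = activation of at least 50%, plus an integration ratio under a set limit after plate pattern correction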;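 note: plate controls were neutral control wells without compound for no effect and CRF at EC100 for full effect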
# caTPT1 confirm: Candida albicans TPT1 inhibitors, confirmation, biochemical, fluorescence polarization, triplicate. 74% of 2,400 active. recombinant caTPT1, RNase T1 coupled. shares compounds with TPT1 inhibitor. inhibition, % at 5 µM;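 active = inhibition above the primary screen limit, the mean inhibition of all tested compounds plus 3 SD, cut at about 25% in these data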
# RNase T1 counter: RNase T1 inhibitors, counter-screen for TPT1 inhibitor project, biochemical, fluorescence polarization; AID 2153, 2009; RNase T1 cleavage, 1536-well; 83% of 2,400 active; shares compounds with TPT1 inhibitor; inhibition, % at 5 µM;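 active = inhibition above the solvent-only control well mean plus 3 SD, limit set per screening run, cut at about 23% in these data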;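 note: plate controls were DMSO wells with enzyme for no effect and wells without RNase T1 for full effect; inhibitors block cleavage so intact labeled substrate keeps polarization high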
# Active calls of the source: *; · = not tested or not shown.
SMILES,HNF4A DNA FP,IDE cell activ,TPT1 inhibitor,IDE inh,CRFR2-BP ag,caTPT1 confirm,RNase T1 counter
Cc1ccc2nc(-c3ccc(SCC(=O)O)nc3)[nH]c2c1,-3,5,-2,-1,0,·,·
COc1ccc(CN2CCNC(=O)C2CC(=O)NCCSc2nccn2C)cc1OC (configuration not stated),1,2,-3,5,0,·,·
O=C1N(c2ccccc2)CCN1c1ccccc1,-3,5,-4,4,0,·,·
O=C(CCCN1C(=O)/C(=C\c2ccco2)SC1=S)Nc1ccc(O)cc1C(=O)O,-39,3,27*,9,0,10,18
Cc1nc2nc(-c3ccc(Cl)cc3)cn2nc1C,-2,3,7,7,-2,·,·
CCN(CC)c1ccc2cc(/C(N)=N/NC(=O)c3cccs3)c(=O)oc2c1,·,·,87*,10,·,108*,112*
Cc1cc(C(=O)c2cccs2)c(N)s1,19,0,35*,-5,1,40*,49*
CC(=N)c1c(O)c2ccccc2oc1=O,0,-1,27*,6,1,4,5
CC(Oc1ccccc1)C(=O)Nc1ccc(C(N)=O)cc1 (configuration not stated),0,-2,2,2,9,·,·
COc1cc(OC)cc(C(=O)NC(=S)N2CCCCCC2)c1,1,3,43*,-10,0,2,4
COc1ccc(-n2c(O)c(/C=N/NS(=O)(=O)c3cccc([N+](=O)[O-])c3)c3ccccc3c2=O)cc1OC,114,-13,70*,7,2,115*,118*
Cc1ccc2c(c1)N/C(=C(\C=C(/Cl)[N+](=O)[O-])[N+](=O)[O-])N2,·,·,25*,-3,·,23,33*
CCOc1ccc(N2C(=O)CC(/C=C3/N(C)c4ccccc4C3(C)C)C2=O)cc1 (configuration not stated),4,-6,25*,1,1,18,26*
O=C(CNS(=O)(=O)c1ccc(Cl)cc1)N1CCN(c2ccc(F)cc2)CC1,9,-7,·,-2,-4,·,·
C/C(CC(=O)Nc1ccccc1C#N)=N\NC(=O)c1ccncc1,1,5,3,0,1,·,·
O=C1NC(=S)SC1=Cc1ccccc1Cl,20,4,·,·,26,·,·
O=C1CC(=O)N(CCNc2ncc(C(F)(F)F)cc2Cl)C(=O)N1,17,0,38*,-1,6,23,39*
O=c1c2c3c(sc2ncn1Cc1ccc(F)cc1)CCC3,11,-2,27*,1,2,26*,34*
CCOC(=O)c1c(Nc2ccc(Cl)cc2)sc(/C=C2\C=Nc3ccccc32)c1O,45*,4,36*,5,14,46*,54*
Cc1ccc(CC(=O)CCc2ccccc2)cc1,3,1,34*,-3,0,5,5
O=c1nc(/C=C/c2ccc(-c3ccc(F)cc3)o2)cc(C(F)(F)F)[nH]1,·,·,110*,5,·,106*,106*
CSC1=NNC(c2ccc(C(C)(C)C)cc2)=NN1,2,0,-2,5,1,·,·
CCOC(=O)CSC1=NC(=O)/C(=C\c2ccc(Cl)cc2)S1,26,-5,30*,8,5,52*,62*
O=[N+]([O-])c1ccc(N2CCN(Cc3ccccc3)CC2)s1,28,1,31*,-2,-5,38*,50*
O=S1(=O)NC2c3ccccc3CC2O1 (configuration not stated),3,-5,-2,-1,-4,·,·
SMILES,HNF4A DNA FP,IDE cell activ,TPT1 inhibitor,IDE inh,CRFR2-BP ag,caTPT1 confirm,RNase T1 counter
CC(=O)c1ccc2c(c1)CC1(C2)Cc2cc3c(cc2C1)C(=O)CC3 (configuration not stated),-1,-1,·,·,2,·,·
Cc1c(C(=O)NCc2cccc(C(F)(F)F)c2)sc(=O)n1Cc1ccc(C(=O)N(C)C)cc1,0,·,·,·,·,·,·
c1ccc(Nc2ccccc2Nc2ccccn2)nc1,-6,0,-21,-24,1,·,·
CCN(CC)c1ccc(/C=C/c2cc(-c3ccccc3)c3ccccc3n2)cc1,99,-6,94*,5,67*,87*,90*
C/C(COc1ccccc1)=N\NC(=O)c1nnn(-c2nonc2N)c1CSc1ccccc1,3,3,1,11,-1,·,·
O=C(Nc1ccc(N2CCOCC2)cc1)c1cc2ccccc2o1,-5,5,3,4,-1,·,·
COC(CNC(=O)C1CCCN1C(=O)OCc1ccccc1)OC (configuration not stated),-7,1,43*,-1,2,5,7
CCOC(=O)C1=C(O)CSC1=Nc1ccccc1,4,-1,27*,3,-1,21,27*
COC(=O)C1CC(=O)c2ccsc2C1 (configuration not stated),-3,-5,64*,7,1,1,4
CCOC(=O)c1c(-c2ccccc2)csc1/N=C/C1C(=O)CCCC1=O,3,-3,114*,-1,11,21,33*
COc1cc(OC)c(OC)cc1/C=C/C(=O)c1ccc(NS(=O)(=O)c2ccc(C)cc2)cc1,35,-12,78*,13,20,86*,95*
COc1ccc(C(=O)c2sc3nc(-c4ccccc4)ccc3c2N)cc1OC,69*,0,91*,2,52*,88*,94*
O=C(NCC1CC1)c1cccc2c1C(=O)c1ccc(N3CCCC3)cc1S2(=O)=O,61,-5,·,4,23,·,·
Cc1ccc(CNC(=O)CC[C@H]2O[C@@H](n3cc(C)c(=O)[nH]c3=O)C[C@@H]2O)o1,2,·,·,·,·,·,·
CCOC(=O)c1sc(/N=C/c2c(C)[nH]n(-c3ccccc3)c2=O)c(C#N)c1C,·,·,30*,-2,·,120*,124*
Cc1n[nH]c(C)c1NC(=O)CSc1nnnn1-c1cccc(F)c1,-2,6,·,0,-2,·,·
COCCCn1c(=O)/c(=C\c2ccccc2OC(F)F)s/c1=C(/C#N)C(=O)NC(C)C,22,4,4,0,7,·,·
CCCNC(=O)Cn1c(=O)/c(=C\c2ccc(-c3cccc([N+](=O)[O-])c3)o2)s/c1=C\C(=O)C(C)(C)C,-54,4,50*,-2,57*,-88,-58
